The structures appear in SMILES notation. Inconclusive results are not listed. Values without a mark were called inactive. Activity calls are given as the source filed them. Calls follow the shape of the dose curve; as a rule, active = well fitted inhibition curve with a large enough effect; inconclusive = small, poorly fitted or top-dose-only effect; inactive = flat fitted curve, though single readings scatter.
% is scaled to controls: 0 for no effect and ±100 for the full control effect.

The target in the test is Ubiquitin carboxyl-terminal hydrolase 1 (Homo sapiens) (UniProt O94782). The test is described as follows: Inhibitors of USP1/UAF1: Pilot qHTS (AID 504865).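 Also: rhodamine fluorescence freed from ubiquitin-rhodamine substrate followed over time; top concentration of the series differs between compounds; nearly all actives have a fitted effect of over 35% in size.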 The settings on record: purified USP1/UAF1, Ub-rhodamine cleavage fluorescence; series mostly up to 114 µM; activity change, negative = inhibition: at the top concentration. In a few lines: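 Deubiquitinase activity followed as kinetic rhodamine fluorescence release from 150 nM Ub-Rho. 1 nM USP1/UAF1 with compound, after 15 min room-temperature preincubation, in HEPES pH 7.8 buffer containing TCEP, EDTA, BSA and Tween-20.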
Chain of Ubiquitin carboxyl-terminal hydrolase 1 (Homo sapiens) (O94782 whole entry, looked up): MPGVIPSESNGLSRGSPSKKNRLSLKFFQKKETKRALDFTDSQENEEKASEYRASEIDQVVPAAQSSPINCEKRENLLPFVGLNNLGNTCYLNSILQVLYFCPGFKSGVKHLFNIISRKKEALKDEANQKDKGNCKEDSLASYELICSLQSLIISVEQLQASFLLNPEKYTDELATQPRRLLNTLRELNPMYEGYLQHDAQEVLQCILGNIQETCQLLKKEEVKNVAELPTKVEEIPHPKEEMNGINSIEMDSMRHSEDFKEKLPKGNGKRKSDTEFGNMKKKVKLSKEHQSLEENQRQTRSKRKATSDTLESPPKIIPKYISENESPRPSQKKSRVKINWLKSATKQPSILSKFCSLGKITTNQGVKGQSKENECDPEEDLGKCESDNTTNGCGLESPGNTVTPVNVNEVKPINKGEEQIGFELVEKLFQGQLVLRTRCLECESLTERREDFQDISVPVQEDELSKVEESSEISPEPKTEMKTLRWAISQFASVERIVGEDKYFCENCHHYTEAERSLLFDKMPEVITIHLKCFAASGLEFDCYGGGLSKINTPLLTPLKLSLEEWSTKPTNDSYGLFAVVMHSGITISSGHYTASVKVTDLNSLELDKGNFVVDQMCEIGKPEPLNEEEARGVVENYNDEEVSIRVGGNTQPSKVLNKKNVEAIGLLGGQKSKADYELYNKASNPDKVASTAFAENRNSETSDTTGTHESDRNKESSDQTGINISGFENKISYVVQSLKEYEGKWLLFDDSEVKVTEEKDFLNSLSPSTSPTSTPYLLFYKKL
On the technique in general: Quantitative high-throughput screening tests each substance at several concentrations.
Regarding `CN1c2ccccc2C(NCCCCCCC(=O)O)c2ccc(Cl)cc2S1(=O)=O` (stereo not drawn), the “activity change, negative = inhibition” value was -7.33%.

Turning to `c1csc(C2(N3CCCCC3)CCCCC2)c1`, the “activity change, negative = inhibition” value is -10.3%.

In the case of `O=c1[nH]cc(N(CCCl)CCCl)c(=O)[nH]1`, the “activity change, negative = inhibition” value is -1.07%.

As to `ClC1C(Cl)C(Cl)C(Cl)C(Cl)C1Cl` (stereo not drawn), the Potency entry is “inactive”.

Take `Cn1sc(Cl)cc1=O`: the “activity change, negative = inhibition” value was -0.0824%.

For the compound `O=S(=O)(O)c1cc(O)ccc1O`, the “activity change, negative = inhibition” value is 1.05% [at 54.9 µM].

For the compound `C[C@H]1CCC[C@H](O)CCCCCc2cc(O)cc(O)c2C(=O)O1`, the “activity change, negative = inhibition” value is -3.94%.

With `Cc1cc(C)cc(C(=O)OC2C[C@H]3CC[C@@H](C2)N3C)c1` (stereo partly drawn), the “activity change, negative = inhibition” value is -8.03%.

Turning to `FC(F)OC(F)(F)C(F)Cl` (stereo not drawn), the “activity change, negative = inhibition” value is 3.21%.

As to `COCC(C)N(C(=O)CCl)c1c(C)csc1C` (stereo not drawn), the “activity change, negative = inhibition” value was -0.0092%.

On to `CCC1C(C)=NN=C(c2ccc(OC)c(OC)c2)c2cc(OC)c(OC)cc21` (stereo not drawn), for which the “activity change, negative = inhibition” value was -12.2%.

Regarding `O=[N+]([O-])C(Br)(CO)CO`, the “activity change, negative = inhibition” value is -10.4%.

Consider `O=C1CN(O)C(c2ccccc2)=c2cc(Cl)ccc2=N1`, for which the “activity change, negative = inhibition” value was -7.12%.

Consider `CC(=O)O[C@H]1CC[C@H]2[C@@H]3CCC4=CC(=O)CCC4=C3C=C[C@]12C`, for which the “activity change, negative = inhibition” value is -19.2%.

As to `c1ccc2sc(SNC3CCCCC3)nc2c1`, the “activity change, negative = inhibition” value was -8.37%.

`O=Cc1ccco1`: the “activity change, negative = inhibition” value was 0.786%.

As to `ClCC1CO1` (stereo not drawn), the “activity change, negative = inhibition” value was -8.54%.

`c1cc2c(c(NC3=NCCN3)c1)CCCC2`: the “activity change, negative = inhibition” value was -6.05%.

For `O=c1[nH]c(=O)n(Cl)c(=O)n1Cl`, the “activity change, negative = inhibition” value is -5.17%.

On to `COc1ccc2c3c1O[C@H]1C(=O)CC[C@H]4[C@@H](C2)N(C)CC[C@]314`, for which the “activity change, negative = inhibition” value is -8.03%.

`CC[N+](C)(CC)CCOC(=O)C(O)(c1ccccc1)c1ccccc1`: the “activity change, negative = inhibition” value is -9.82%.

As to `O=C(O)C(Cl)(Cl)Cl`, the “activity change, negative = inhibition” value was -2.14%.

Consider `O=C(OCCN1CCCCC1)C(O)(c1ccccc1)c1ccccc1`, for which the “activity change, negative = inhibition” value is -7.71%.

(Values after PubChem BioAssay (NCATS).)
